High-throughput results deposited in PubChem BioAssay by National Center for Advancing Translational Sciences (NCATS).
Coupling enz: coupling enzyme interference in Giardia aldolase counter-screen | AID 2472 | activity change, negative = inhibition, % at 58.2 µM, hits read low | 290,000 compounds, 0.67% hits | coupling enzyme system counterscreen, AmpLite Red fluorescence; in the data active = activity change below about -30%
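Fluorescence at 525 nm excitation and 598 nm emission measured inhibition of the coupled detection system without aldolase. Compounds (at 57.5 uM final) were preincubated 10 min at room temperature with coupling enzyme reagent before a 20 min substrate/AmpLite Red step.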
TrxR1 substrate: substrates of rat thioredoxin reductase 1; O89049; Potency, µM (doses to about 114 µM); 390,000 compounds, 0.01% hits; purified TrxR1 substrate turnover, NADPH consumption readout; AID 588456; note: nearly all actives have a fitted effect of over 50% in size
Target sequence (O89049 whole entry, looked up): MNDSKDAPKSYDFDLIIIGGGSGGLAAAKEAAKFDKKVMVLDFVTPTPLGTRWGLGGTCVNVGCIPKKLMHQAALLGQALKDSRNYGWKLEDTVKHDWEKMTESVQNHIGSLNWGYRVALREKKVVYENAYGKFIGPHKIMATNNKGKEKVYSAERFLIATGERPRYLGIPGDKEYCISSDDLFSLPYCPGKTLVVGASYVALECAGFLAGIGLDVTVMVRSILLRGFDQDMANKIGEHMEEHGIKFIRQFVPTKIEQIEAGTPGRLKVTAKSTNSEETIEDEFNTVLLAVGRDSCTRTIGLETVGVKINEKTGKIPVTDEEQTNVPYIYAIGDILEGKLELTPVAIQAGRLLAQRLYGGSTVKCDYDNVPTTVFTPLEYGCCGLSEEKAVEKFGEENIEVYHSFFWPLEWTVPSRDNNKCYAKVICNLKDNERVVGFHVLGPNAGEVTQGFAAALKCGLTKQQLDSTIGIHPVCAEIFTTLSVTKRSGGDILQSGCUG
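Rat TrxR1, dispensed at 90 nM, was prereduced with 400 uM NADPH (final) for 5 min at ~22 deg C, then incubated with compound 15 min before 400 uM selenite. A first-read NADPH fluorescence drop versus no-compound background flagged substrates.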
RORgamma inh: ROR gamma (mouse) transcription inhibition; Drosophila S2 Gal4-RORgamma UAS-luciferase reporter, 20 h; P51450; 310,000 compounds, 5.4% hits; Potency, µM (doses to about 53.6 µM), actives largely listed as inhibitors; note: nearly all actives have a fitted effect of over 60% in size
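Read-out: Photinus luciferase luminescence; inhibitors lower reporter signal. Insect Schneider cells with Gal4-ROR gamma fusion under metallothionein promoter, UAS reporter; 700 uM final copper sulfate induction, 20 hr, ambient temperature.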
GALK inhibitor: inhibitors of human galactokinase | P51570 | Purified GALK, Kinase-Glo residual ATP luminescence | Potency, µM (series often up to 57.5 µM), most hits filed as inhibitors | 270,000 compounds, 0.007% hits
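Compounds were pin-transferred into ATP buffer (35 uM final), then GALK plus galactose (5 nM, 100 uM final) was added. After 1 h at room temperature, Kinase-Glo Plus was added and luminescence read after 10 min.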
Gal4-VP16 FLuc: counter-screen for ROR gamma inhibitors: Gal4-VP16 reporter | Drosophila S2 Gal4-VP16 UAS-luciferase, luminescence, 20 h | Potency, µM (series often up to 53.6 µM), actives largely listed as inhibitors | 310,000 compounds, 3.5% hits | AID 2546;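 note: Gal4-VP16 expression switched on by copper sulfate through the metallothionein promoter; nearly all actives have a fitted effect of over 50% in size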
TrxR1 inh: rat TrxR1 inhibition | O89049 | recombinant rTrxR1, NADPH fluorescence consumption, selenite substrate | Potency, µM (titrated, usually from 114 µM), actives largely listed as inhibitors | 390,000 compounds, 1% hits | AID 588453; note: nearly all actives have a fitted effect of over 65% in size
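Rat TrxR1 (90 nM in the dispensed reagent) was pre-reduced with 400 uM NADPH for 5 min at room temperature, then incubated with compound for 15 min. After 400 uM selenite was added, NADPH fluorescence (Ex 340/Em 450 nm) was followed for 8 min.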
Numbers stand for hits; . = inactive; ? = inconclusive; / = no result given; [ ] = remark or other dose. Most compounds without a hit are left out; they make up all but 5.9% or so of the library. Unless noted, calls come from the whole dose curve; as a rule, active = well fitted curve in the direction sought with a large enough effect; inconclusive = small, poorly fitted or top-dose-only effect, or another doubt; inactive = no such curve, though single readings can be large; an effect the other way counts as inactive or inconclusive.

SMILES	Coupling enz	TrxR1 substrate	RORgamma inh	GALK inhibitor	Gal4-VP16 FLuc	TrxR1 inh
COC(=O)c1ccc(N2CCN(C)CC2)c(NC(=O)COc2ccc(C)cc2)c1	/	.	.	.	.	.
CCCc1cc(-c2[nH]ncc2-c2ccc3c(c2)OCCCO3)c(O)cc1O	.	.	?	.	?	.
O=C(O)CC(NC(=O)C1CCCCC1)c1ccc(OC2CCCC2)cc1 (stereo unspecified)	.	.	.	.	.	.
O=C(NNC1=C(C(=O)C(F)(F)F)CCC1)c1cccc(O)c1	.	.	5µM	.	3.5µM	.
O=C(CCl)N1CCN2C(=O)c3ccccc3C12c1ccc(Cl)cc1 (stereo unspecified)	.	.	?	.	?	5.01µM
O=C(CCn1cnc2onc(-c3ccc(F)cc3)c2c1=O)Nc1ccc(F)c(Cl)c1	/	.	/	/	/	.
CCCCCC(=O)NC(=S)NNC(=O)CC	.	.	11µM	.	.	.
Cc1c(C(=O)NC2CCCc3ccccc32)oc2ccccc12 (stereo unspecified)	.	.	4.5µM	.	.	.
O=C(O)CC(C(=O)O)N1C(=O)/C(=C/C=C/c2ccco2)SC1=S (stereo unspecified)	.	.	.	.	.	20µM
Cc1oc(-c2cc3c(cc2Cl)OCO3)nc1CN1CCCC(C(=O)N2CCOCC2)C1 (stereo unspecified)	.	.	.	.	.	.
COc1cccc(-c2ccc(NC(=O)C3CCCN(Cc4nccn4C)C3)cc2)c1 (stereo unspecified)	/	.	5µM	.	?	.
Cc1ccc(OCCN2CCN(C(=O)CCC(=O)Nc3nnc(C)s3)CC2)cc1	.	.	?	.	.	.
COCCn1cnc2cc(C)c(C)cc21	.	.	?	.	.	.
Cc1cccc(N2CCN(C(=O)C3CCN(S(=O)(=O)c4c(C)noc4C)CC3)CC2C)c1 (stereo unspecified)	.	.	?	.	.	.
O=C(CSc1n[nH]c(-c2ccccn2)n1)Nc1ccc(Cl)cc1	.	.	2.5µM	.	0.1µM	.
Cc1c(Cl)cccc1NC(=O)C1CCCCC1	.	/	.	.	.	/
COc1ccc(S(=O)(=O)N(C)C)cc1NC(=O)COC(=O)Cn1cnc2ccccc2c1=O	/	.	/	/	/	.
Cn1c(COc2ccccc2Br)nc2ccccc21	.	.	13µM	.	?	.
O=S(=O)(Nc1ccc2nc(-c3ccc(F)cc3)oc2c1)c1ccccc1	/	.	/	/	/	.
CC(C)OCCCNC(=O)COCC(=O)Nc1ccc(OCCc2ccccc2)cc1	.	.	?	.	.	.
CC1(C)C(=O)C=CC(=O)C(C)(C)C(=O)C=CC(=O)C(C)(C)C2=CC=C(O2)C(C)(C)C(=O)C=CC1=O	/	.	/	/	/	16µM
S=c1[nH]nc(Cc2ccccc2)n1-c1cccc2ccccc12	.	.	4µM	/	?	.
Cc1cc(N(C)NC(=S)Nc2ccccc2)nc(C)n1	.	.	.	.	.	.
Cc1cccc(NC(=S)N=Nc2c(O)[nH]c3ccccc23)c1	.	.	1.4µM	/	3.5µM	.
O=c1[nH]cc(CN2CCOCC2)c(=O)[nH]1	/	.	/	/	/	.
SMILES	Coupling enz	TrxR1 substrate	RORgamma inh	GALK inhibitor	Gal4-VP16 FLuc	TrxR1 inh
CCOc1ccc(NC(=O)n2ncc3c(C)cccc32)cc1	.	.	0.447µM	/	1.12µM	.
O=C(Cc1csc(N2CCOCC2)n1)N/N=C/c1ccc(O)c(O)c1O	-61	.	.	.	.	.
O=C(NC(=S)NNS(=O)(=O)c1ccccc1)c1ccc([N+](=O)[O-])cc1	.	.	.[10 µM]	.	.	14.1µM
COc1ccc(Br)cc1S(=O)(=O)Nc1cc(-c2cn3ccccc3n2)ccc1C	/	.	/	/	/	.
O=S(=O)(CCOc1ccccc1)c1nc2ccccc2[nH]1	.	.	?	.	.	45µM
CN1C(=O)C(C)(C)c2cc(S(=O)(=O)N3CCC(C(=O)NCc4ccc(F)cc4)CC3)ccc21	.	.	.	/	.	.
O=C1c2ccc3c4c(ccc(c24)C(=O)N1Cc1cccnc1)C(=O)N(Cc1cccnc1)C3=O	.	/	.	.	.	/
O=C(CNC(=O)c1ccc(Cl)cc1Cl)NCC1CCCO1 (stereo unspecified)	.	.	.	.	.	.
CCc1c(C)c2ccc(O)c(CN3CCN(c4cc(Cl)ccc4C)CC3)c2oc1=O	/	.	/	/	/	.
CCOc1ccc(NC(=S)NCc2ccc3c(c2)OCO3)cc1	.	.	7.9µM	.	?	.
COc1ccc(CNc2ncnc3sccc23)cc1OC	.	.	?	.	11µM	.
Cc1nn(C)c(C(=O)NNC(=S)NCc2ccco2)c1Cl	.	.	.	.	.	?
CC(C)CC(=O)NNC(=S)NCc1ccco1	.	.	?	.	.	.
O=C(c1cc2ccccc2o1)N1CCN(S(=O)(=O)/C=C/c2ccccc2)CC1	.	.	.	.	.	.
O=[N+]([O-])c1cc(-c2ccc(C(=S)N3CCOCC3)o2)ccc1Cl	-32	.	.	.	.	.
Cc1ccccc1CS(=O)(=O)c1ncc(Cl)c(C(=O)Nc2ccc(F)cc2)n1	/	.	?	.	?	.
S=c1[nH]nc(-c2ccccc2)n1-c1ccccc1	/	.	/	/	/	.[0.0914 µM]
Cc1cccc(-c2n[nH]c(=S)n2/N=C/c2cccs2)c1	.	.	5µM	.	10µM	.
Cc1ccc(-n2c(-c3ccccc3)c[n+]3c2CCc2ccccc2-3)c(C)c1	.	.	?	.	7.1µM	.
C/C(=N\O)c1cc(Cl)cc(Cl)c1O	.	.	?	/	.	.
O=Cc1cn(-c2ccccc2)nc1-c1ccccc1	.	.	.	.	.	.
O=C(N/N=C/C=C/c1ccccc1)c1cccs1	.	.	2.8µM	.	2.8µM	.
CCCCn1cnc2cc(C)c(C)cc21	.	.	4µM	.	?	.
CCOc1cc(C(=O)NCCc2csc3nc(-c4ccccc4F)nn23)cc(OCC)c1OCC	/	.	/	/	/	.
O=C(N/N=C/c1cn(-c2ccccc2)nc1-c1ccccc1)c1ccco1	.	.	6.3µM	.	10µM	.
CCc1nc(Nc2cccc(F)c2)c2oc3ccccc3c2n1	.	.	.	.	.	.
CCOc1cc2c(C#N)c(N3CCOCC3)nc(N)c2c(N)n1	-48	.	.	.	.	.
Cc1ccc(N2CCN(/N=C/c3ccncc3)CC2)cc1	.	.	.	.	14µM	.
